Assay results as given in paper PMC10812921, “Transcriptional Coactivator BOB1 (OBF1, OCA-B) Modulates the Specificity of DNA Recognition by the POU-Domain Factors OCT1 and OCT2 in a Monomeric Configuration”.

Target: POU1 (OCT1 POU domain) (human, UniProt P14859 260-458)
Test: EMSA-SELEX-seq; no BOB1; 20 mM Tris-HCl pH 7.6, 140 mM NaCl, 10% glycerol, 0.5 mM EDTA, 0.05% Triton X-100, 0.1 mg/mL BSA, 0.1 mg/mL poly(dI-dC), 5 mM DTT, room temperature, 20 min; high values mean tight binding
Details: protein: recombinant; dsDNA, one strand shown
In short: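 Binding preference is the percentage of sequenced 8-mers matching a motif pattern. Tagged POU-domain proteins expressed in E. coli BL21 were purified under denaturing conditions and renatured. For binding, 30 ng protein met 300 ng of a PCR-amplified double-stranded random 35-nt library, with or without 28 ng coactivator protein, in 20 μL Tris–HCl pH 7.6 binding buffer for 20 min at RT. Complex bands were cut from native 6% PAGE, eluted and PCR-amplified over four rounds, then Illumina-sequenced.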

POU1 (OCT1 POU domain), sequence (P14859 260-458): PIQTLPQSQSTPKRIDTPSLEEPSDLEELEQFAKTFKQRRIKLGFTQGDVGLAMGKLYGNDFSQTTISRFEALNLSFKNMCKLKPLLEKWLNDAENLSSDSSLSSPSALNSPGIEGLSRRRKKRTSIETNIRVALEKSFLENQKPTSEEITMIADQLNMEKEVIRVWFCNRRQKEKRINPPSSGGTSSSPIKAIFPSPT

Sequence	binding signal
ACCTTAAA	0.021 % of ANNNNAAN 8-mers
ATATAAAG	0.0725 % of ANNNNAAN 8-mers
ATGTTAAC	0.0645 % of ANNNNAAN 8-mers
AGCTTAAG	0.029 % of ANNNNAAN 8-mers
AGGAAAAA	0.134 % of ANNNNAAN 8-mers
ATAGAAAC	0.0328 % of ANNNNAAN 8-mers
AGGCTAAT	0.133 % of ANNNNAAN 8-mers
AAGCCAAG	0.0271 % of ANNNNAAN 8-mers
ATAGTAAG	0.0633 % of ANNNNAAN 8-mers
ATTACAAT	0.195 % of ANNNNAAN 8-mers
AAGCAAAG	0.0847 % of ANNNNAAN 8-mers
ATCACAAA	0.0332 % of ANNNNAAN 8-mers
AATATAAG	0.101 % of ANNNNAAN 8-mers
ATCACAAC	0.0194 % of ANNNNAAN 8-mers
AGGCTAAA	0.0381 % of ANNNNAAN 8-mers
AGGCAAAG	0.146 % of ANNNNAAN 8-mers
ATTTTAAC	0.0812 % of ANNNNAAN 8-mers
ACTTAAAA	0.0587 % of ANNNNAAN 8-mers
ATTCCAAC	0.0339 % of ANNNNAAN 8-mers
AACTGAAC	0.0179 % of ANNNNAAN 8-mers

Sequence	binding signal
ACTTGAAC	0.0183 % of ANNNNAAN 8-mers
AACTGAAA	0.0358 % of ANNNNAAN 8-mers
ATGGAAAT	0.943 % of ANNNNAAN 8-mers
ACAATAAA	0.0481 % of ANNNNAAN 8-mers
AGAGCAAC	0.0133 % of ANNNNAAN 8-mers
ATCTCAAA	0.0435 % of ANNNNAAN 8-mers
AAGCAAAA	0.142 % of ANNNNAAN 8-mers
ACTCTAAA	0.0271 % of ANNNNAAN 8-mers
ACAGCAAA	0.0248 % of ANNNNAAN 8-mers
AGTCCAAG	0.0236 % of ANNNNAAN 8-mers
AGCCAAAA	0.0355 % of ANNNNAAN 8-mers
ACTCTAAC	0.013 % of ANNNNAAN 8-mers
AACGGAAC	0.0187 % of ANNNNAAN 8-mers
AGGTTAAA	0.0545 % of ANNNNAAN 8-mers
ATTCAAAA	0.365 % of ANNNNAAN 8-mers
AATCTAAT	0.116 % of ANNNNAAN 8-mers
AAACCAAC	0.0206 % of ANNNNAAN 8-mers
AATGTAAG	0.104 % of ANNNNAAN 8-mers
ATCAAAAC	0.0465 % of ANNNNAAN 8-mers
